Source: PubChem BioAssay AID1745848 (National Center for Advancing Translational Sciences (NCATS), 2022)
Among all 2,100 compounds or so, about 940 (45%) were called active. Not shown: some 48% with an inconclusive outcome. Calls come from the whole dose curve; as a rule, active = well fitted inhibition curve with a large enough effect; inconclusive = small, poorly fitted or top-dose-only effect; inactive = no such curve, though single readings can be large or run the other way. So high a share suggests a set chosen from earlier hits. The list shows a part of the results.

experiment: Confirmatory qHTS for Inhibitors of ATXN expression; settings: ATXN2-luciferase reporter cells, luminescence, 24 h; series mostly up to 11.5 µM; note: nearly all actives have a fitted effect of over 65% in size
Summary of the method: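 A titration, incubated 24 h with reporter cells expressing ATXN2-luciferase. Luminescence (SteadyGlo) gives ATXN2 expression, multiplexed GF-AFC fluorescence gives viability; normalised to DMSO and medium-only wells.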
Potency is the fitted concentration of half-maximal effect.

Row | SMILES | Potency
1 | OC(c1ccccc1)(c1nc(-c2ccc3ccccc3c2)cs1)C(F)(F)F (stereo not drawn) | inactive
2 | CC(=NNC(=O)c1ccncc1)c1ccc2ccccc2c1O | 1.12 µM (active)
3 | Nc1ccc2c(c1)OC1(CCCC1)O2 | 0.316 µM (active)
4 | Oc1c(CN2CCN(c3ccccc3)CC2)cc(Br)c2cccnc12 | 1.26 µM (active)
5 | Cc1[nH]n(-c2cccc3ccccc23)c(=O)c1/C=N/NC(=O)c1cccc([N+](=O)[O-])c1 | 7.94 µM (active)
6 | CN(C)S(=O)(=O)c1cccc(N2C(=O)CC3(CCCCC3)CC2=O)c1 | inactive
7 | Cc1ccc(-c2cc(C(=O)N/N=C/c3ccccc3O)n[nH]2)o1 | 7.08 µM (active)
8 | CC(O)(c1ccccc1)c1nc(-c2ccncc2)cs1 (stereo not drawn) | inactive
9 | NC(Cc1ccc(Cl)cc1)c1csc(NC(=O)Nc2ccccc2-c2ccccc2)n1 (stereo not drawn) | 3.16 µM (active)
10 | CC1CCN(Cc2c(C(=O)N/N=C/c3ccccc3O)nnn2-c2nonc2N)CC1 | 1.78 µM (active)
11 | Cc1cccc(OCCn2cc(/C=N/NC(=O)c3ccncc3)c3ccccc32)c1 | inactive
12 | COc1ccc(CC(=O)N/N=C(\C)c2ccccn2)cc1 | 11.2 µM (active)
13 | Cc1ccccc1C(=O)N1CCN(c2ccc(NC(=O)c3ccco3)cc2Cl)CC1 | 17.8 µM (active)
14 | O=C(N/N=C/c1cc([N+](=O)[O-])ccc1O)c1cccc2cc[nH]c12 | 3.16 µM (active)
15 | COc1ccc2c(c1)[nH]c1c(=O)n(/N=C/C3C(C)C=C(C)CC3C)c(=O)[nH]c12 (stereo not drawn) | 14.1 µM (active)
16 | CSCc1nnc(NC(=O)c2ccc(S(=O)(=O)N3CCCCC3C)cc2)o1 (stereo not drawn) | 20 µM (active)
17 | COC(/C(=N/O)c1ccc(Cl)cc1)c1ccccc1 (stereo not drawn) | inactive
18 | CC(=O)NC(c1ccc(C)cc1)c1cc(Cl)c2cccnc2c1O (stereo not drawn) | 2.51 µM (active)
19 | O=C(CN1CCOCC1)N/N=C/c1c(O)ccc2ccccc12 | 7.08 µM (active)
20 | OCCN1CCN(C(=S)c2ccc(-c3ccccc3)cc2)CC1 | 1.78 µM (active)
21 | O=C(N/N=C\c1c(O)ccc2ccccc12)c1cncc(Br)c1 | 0.251 µM (active)
22 | CCN(CC)CCNC(=O)CCc1c(C)nc2c(c(C)nn2-c2ccc(C)cc2)c1C | 3.16 µM (active)
23 | C=CCc1cccc(/C=N/NC(=O)CNc2ccccc2OC)c1O | 5.01 µM (active)
24 | CCOc1ccc(CN(C)c2nc(-c3cccnc3)nc3ccccc23)cc1OC | 25.1 µM (active)

Row | SMILES | Potency
25 | CC1(C(=O)NC2CCN(Cc3ccccc3)CC2)CCN1Cc1ccc2ccccc2c1 (stereo not drawn) | 2.51 µM (active)
26 | CC(=O)c1cccc(-c2csc3ncnc(Sc4nnnn4C)c23)c1 | 11.2 µM (active)
27 | CCCCCn1c(CN2CCN(c3cccc(Cl)c3)CC2)nc2c1c(=O)[nH]c(=O)n2C | 25.1 µM (active)
28 | CC(=O)c1cccc(NC(=O)C2Cc3c(-c4cccc(C(C)=O)c4)ccnc3O2)c1 (stereo not drawn) | inactive
29 | CC(C)(C)S(=O)(=O)/C(C#N)=N/Nc1ccc(Cl)cc1 | 20 µM (active)
30 | CCc1nc2c(OCCOc3ccc(F)cc3)cccn2c1N(C)C(=O)c1ccco1 | inactive
31 | CC(=O)Nc1cccc(-c2ccnc3c2CC(C)(C(=O)Nc2cccc(Oc4ccccc4)c2)O3)c1 (stereo not drawn) | 25.1 µM (active)
32 | CC(=NNc1nc2ccccc2o1)c1ncccn1 | 0.199 µM (active)
33 | CC(C)COc1cccc(C(=O)N(CC(=O)Nc2ccccc2C(F)(F)F)Cc2ccco2)c1 | 3.16 µM (active)
34 | CC(=O)N(C1=C(Cl)C(=O)c2ccccc2C1=O)C1CCCCC1 | 8.91 µM (active)
35 | Cc1[nH]n(-c2ccccc2)c(=O)c1/C=N/NC(=O)c1ccccc1F | 4.47 µM (active)
36 | ClC(Cl)(Cl)c1nc2ccccc2n2nncc12 | 2.82 µM (active)
37 | Oc1ccc2ccccc2c1/C=C/c1ccc2c(Br)cc(Br)c(O)c2n1 | 12.6 µM (active)
38 | CN[C@H]1C[C@H]2c3[nH]c4ccc(-c5ccc(OC)cc5)cc4c3CCN2C(=O)[C@H]1[C@H](C)O | 3.16 µM (active)
39 | C/C(=N\NC(=O)Cc1ccc(Cl)cc1)c1ccccc1O | 14.1 µM (active)
40 | O=C(NNC(=O)C(c1ccccc1)c1ccccc1)c1ccccn1 | 3.16 µM (active)
41 | NNC(=O)c1sc2cc(C(F)(F)F)cnc2c1-c1cccs1 | 28.2 µM (active)
42 | Cc1ccc(/C=N/NC(=O)C2=NNC(c3ccccc3)(c3ccccc3)C2)c(O)c1 | 2.82 µM (active)
43 | COC(=O)C1=C(C)N(Cc2ccccc2)C(=NCCc2ccccn2)N[C@H]1c1cccc(C(F)(F)F)c1 | 3.16 µM (active)
44 | Clc1ccc(COC(Cn2ccnc2)c2ccc(Cl)cc2Cl)c(Cl)c1 (stereo not drawn) | 2.82 µM (active)
45 | Cc1c(C(=O)N2c3ccccc3Sc3ccccc32)cccc1[N+](=O)[O-] | inactive
46 | O=C(NC(Nc1nc2ccc([N+](=O)[O-])cc2s1)(C(F)(F)F)C(F)(F)F)c1ccccc1 | 0.355 µM (active)
47 | Oc1cccc(C(Nc2nccs2)c2ccc3cccnc3c2O)c1 (stereo not drawn) | 2.51 µM (active)
48 | O=C(NCC1CC1)c1ccc2c(c1)S(=O)(=O)c1cc(Cl)ccc1C2=O | inactive

Row | SMILES | Potency
49 | O=C(CCCC(=O)Nc1cccc(Br)c1)N/N=C/c1cc([N+](=O)[O-])ccc1O | 3.16 µM (active)
50 | COc1cccc(CN(C)C(=O)CNC(=O)c2ccc(-c3ccccc3)cc2)c1OC | 14.1 µM (active)
51 | CC1CCN(Cc2c(C(=O)N/N=C/c3cc(Cl)ccc3O)nnn2-c2nonc2N)CC1 | 3.55 µM (active)
52 | CCCCCCn1c2c(c(=N)c3c1CCC3)CCC2 | 3.98 µM (active)
53 | Cc1cc(C)c2nc(NNC(=O)c3ccc(S(=O)(=O)N4CCc5ccccc5C4)cc3)sc2c1 | 3.16 µM (active)
54 | O=C(CNc1ccccc1)N/N=C/c1c(O)ccc2ccccc12 | 0.562 µM (active)
55 | CC(=O)Nc1sc2c(c1-c1nc3ccccc3s1)CN(C(C)C)CC2 | 10 µM (active)
56 | COc1ccccc1-c1cc2nc(-c3ccccc3)cc(N3CCN(C(=O)c4ccco4)CC3)n2n1 | 12.6 µM (active)
57 | O=C(N/N=C/c1cc([N+](=O)[O-])ccc1O)c1ccc(COc2ccc3c(c2)CCC3)o1 | 3.55 µM (active)
58 | Cc1ccc(-c2noc(CCCC(=O)NC3CCCC3)n2)cc1 | 7.94 µM (active)
59 | COc1cc(OC)c(OC)cc1/C=C1\CCC/C(=C\c2cc(OC)c(OC)cc2OC)C1=O | 3.98 µM (active)
60 | COc1cc(CC(=O)Nc2nc(-c3ccc(F)c(F)c3)cs2)cc(OC)c1OC | 3.98 µM (active)
61 | Cc1ccc(OCC(=O)N2CCN(c3nnc(-c4ccc(C)cc4)c4ccccc34)CC2)cc1 | 3.16 µM (active)
62 | CCN1CCN(c2ccc(S(=O)(=O)N3CCCCC3)cc2NC(=O)/C=C/c2ccc([N+](=O)[O-])cc2)CC1 | 2 µM (active)
63 | O=C(CNC(=O)c1ccc(F)cc1)N/N=C/c1cc(Br)ccc1OC(=O)/C=C/c1ccco1 | 15.8 µM (active)
64 | NC(=S)N1OC[C@@H]2COc3ccc4ccccc4c3[C@@H]21 | 14.1 µM (active)
65 | O=C(N/N=C/c1ccccc1O)c1cccc(C(F)(F)F)c1 | 0.631 µM (active)
66 | CCC(O)(CC)C(=O)N/N=C/c1cc(Br)cc(Br)c1O | 17.8 µM (active)
67 | CCn1c2ccccc2c2cc(NC(=O)COC(=O)C3CCC(=O)N3)ccc21 (stereo not drawn) | 11.2 µM (active)
68 | COc1ccc(Cc2nnc(N/N=C/c3ccccc3O)[nH]c2=O)cc1OC | 1.58 µM (active)
69 | C=CCc1cccc(/C=N/NC(=O)CCC(=O)Nc2ccc(C)cc2)c1O | 3.55 µM (active)
70 | CCCn1ncc(CN2CCC(C(=O)Nc3cccc(-c4cccc(F)c4)c3)CC2)c1C | 28.2 µM (active)
71 | O=C(O)CCn1cc(/C=C/C(=O)c2ccc(Cl)cc2)c(-c2ccc(Br)cc2)n1 | 25.1 µM (active)
72 | CCCCCC(=O)N/N=C(\C)c1ccccn1 | 0.501 µM (active)

Row | SMILES | Potency
73 | COc1ccc([C@@]2(C(C)C)ON(c3ccccc3C(F)(F)F)C2=O)cc1 | inactive
74 | Cc1cnc(NC(=O)CN2CCN(c3ccccn3)CC2)s1 | 5.62 µM (active)
75 | COc1ccc(/C=N/NC(=O)c2nc(-c3ccccc3)n(-c3ccccc3)n2)c(O)c1 | 3.98 µM (active)
76 | Cc1nc2ccc(NC(=O)c3ccc(S(=O)(=O)N(C)c4ccccc4)cc3)cc2s1 | 2.24 µM (active)
77 | COc1cccc(C=NNC(=O)c2ccncc2)c1O | 15.8 µM (active)
78 | O=C(CNc1ccc(F)cc1)N/N=C/c1c(O)ccc2ccccc12 | 3.16 µM (active)
79 | COc1ccc(NS(=O)(=O)c2ccc(C(=O)Nc3c(C)n(C)n(-c4ccccc4)c3=O)cc2)cc1 | inactive
80 | CC[C@H]1CN2CCc3cc(OC)c(OC)cc3C2C[C@@H]1C[C@H]1NCCc2cc(OC)c(OC)cc21 (stereo partly drawn) | 0.316 µM (active)
81 | CCCC(=O)NC(c1ccc(Cl)cc1Cl)c1ccc2cccnc2c1O (stereo not drawn) | 2.82 µM (active)
82 | CN(C)C(=O)c1cccc(-c2cnc3c(NC=O)cc(-c4ccc(F)cc4)cn23)c1 | inactive
83 | C/[N+]([O-])=C\c1cccc(OCCN2CCN(c3ncc(C(F)(F)F)cc3Cl)CC2)c1 | inactive
84 | COc1cc([C@@H]2c3cc4c(cc3[C@@H](O[C@@H]3O[C@@H]5CO[C@@H](C)O[C@H]5[C@H](O)[C@H]3O)[C@H]3COC(=O)[C@H]23)OCO4)cc(OC)c1O | 0.631 µM (active)
85 | Cc1ccc2c(c1)C1CN(C)CCC1N2C(=S)NC(=O)c1ccc(Br)cc1 (stereo not drawn) | inactive
86 | O=C(Nc1nc(-c2ccc(F)c(F)c2)cs1)Nc1ccc(F)cc1F | 1.41 µM (active)
87 | O=C(CNC(=O)c1ccccc1Br)N/N=C/c1cc(Br)ccc1O | 2 µM (active)
88 | CSc1ncnc2c1ncn2CC(=O)C1CCC2C3CCC4=CC(=O)CCC4(C)C3CCC12C (stereo not drawn) | 11.2 µM (active)
89 | CCc1ccc(-c2nc(CS(=O)CC(=O)NCc3ccco3)c(C)o2)cc1 (stereo not drawn) | 0.398 µM (active)
90 | COc1cccc(-c2cc3nc(-c4ccccc4)cc(N4CCN(C(=O)c5ccoc5)CC4)n3n2)c1 | 2.82 µM (active)
91 | CCOC(=O)C(NS(=O)(=O)c1ccc(C)cc1)(C(F)(F)F)P(=O)(OCC(C)C)OCC(C)C (stereo not drawn) | inactive
92 | Cc1ccc(-c2nc3ccc(Cl)cn3c2CC(C)(C)C)cc1 | inactive
93 | COc1ccc(O)c(/C=N/NC(=O)c2ccc(OCc3cccc(Br)c3)cc2)c1 | 0.891 µM (active)
